Source: publication PMC5540273 (PLoS ONE, 2017)

Legend:
Conditions in all cases: concentration: 1 μM, replicates: in singlicate; n = 1
CAMKK1 = system: CAMKK1
CAMKK2 = system: CAMKK2
CASK = system: CASK
CDC2L1 = system: T1, CDC2L1
T1 construct: gene CDK11B

CDC2L2 = system: CDC2L2
CDC2L5 = system: T2, CDC2L5
T2 construct: gene CDK13

CDK11 = system: T3, CDK11
T3 construct: gene CDK19

CDK2 = system: CDK2
CDK3 = system: CDK3
CDK4-cyclinD1 = system: CDK4-cyclinD1
CDK4-cyclinD3 = system: CDK4-cyclinD3
CDK4 = system: CDK4
CDK5 = system: CDK5
CDK7 = system: CDK7
CDK8 = system: CDK8
CDK9 = system: CDK9
CDKL1 = system: CDKL1
CDKL2 = system: CDKL2
CDKL3 = system: CDKL3
CDKL5 = system: CDKL5
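Also: KINOMEscan kinase panel screen.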

SMILES | %Inh (CAMKK1) [%] | %Inh (CAMKK2) [%] | %Inh (CASK) [%] | %Inh (CDC2L1) [%] | %Inh (CDC2L2) [%] | %Inh (CDC2L5) [%] | %Inh (CDK11) [%] | %Inh (CDK2) [%] | %Inh (CDK3) [%] | %Inh (CDK4-cyclinD1) [%] | %Inh (CDK4-cyclinD3) [%] | %Inh (CDK4) [%] | %Inh (CDK5) [%] | %Inh (CDK7) [%] | %Inh (CDK8) [%] | %Inh (CDK9) [%] | %Inh (CDKL1) [%] | %Inh (CDKL2) [%] | %Inh (CDKL3) [%] | %Inh (CDKL5) [%]
CC(C)(C)n1cnc2c(N)ncnc21 [SKF-97359] | 0 | 0 | 0 | 0 | 0 | 0 | 0 | 0 | 0 | 21 | 0 | 0 | 0 | 0 | 66 | 0 | 0 | 28 | 0 | 0
O=C(c1ccc(-c2cc(-c3c[nH]nc3-c3ccccn3)ccn2)cc1)N1CCOCC1 [GW812171] | 0 | 0 | 4 | 0 | 2 | 11 | 0 | 0 | 0 | 0 | 0 | 1 | 0 | 17 | 7 | 0 | 25 | 8 | 0 | 0
Cn1cc(-c2ccc3c(c2)CCN3C(=O)Cc2ccccc2Cl)c2c(N)ncnc21 [GSK2608885] | 25 | 28 | 0 | 0 | 14 | 0 | 0 | 0 | 0 | 0 | 0 | 22 | 0 | 1 | 7 | 0 | 0 | 17 | 0 | 10
O=c1cc(N2CCOCC2)nc2n(Cc3cccc(C(F)(F)F)c3)ccn12 [GSK2297543] | 3 | 0 | 9 | 0 | 18 | 0 | 3 | 0 | 0 | 0 | 7 | 12 | 0 | 0 | 16 | 0 | 0 | 20 | 0 | 0
[2H]C([2H])(c1cccc(C(F)(F)F)c1C)n1ccn2c(=O)nc(N3CCOCC3)cc12 [GSK2336394] | 0 | 0 | 8 | 0 | 17 | 0 | 5 | 0 | 1 | 0 | 0 | 14 | 0 | 0 | 2 | 0 | 8 | 22 | 0 | 0
NS(=O)(=O)c1cccc(-c2ccc3ncc(N4CCOCC4)nc3c2)c1 [GSK1535721] | 11 | 12 | 1 | 6 | 34 | 0 | 7 | 0 | 0 | 0 | 0 | 12 | 0 | 20 | 31 | 3 | 15 | 0 | 0 | 0
Cc1ccc(NC(=O)c2ccnc(N3CCN(C)CC3)c2)cc1-c1ccc(C(=O)NCC2CC2)cc1 [GW775604] | 0 | 0 | 10 | 0 | 0 | 0 | 0 | 0 | 34 | 0 | 0 | 2 | 0 | 0 | 0 | 0 | 0 | 0 | 5 | 0
COc1ccc(Nc2ncc(C#N)c(Nc3ccccc3C(N)=O)n2)cc1N1CCN(C)CC1.Cl [GSK1558669] | 96.9 | 98.5 | 75 | 0 | 1 | 69 | 0 | 96.3 | 90 | 94.8 | 90 | 93.9 | 99.7 | 99.8 | 0 | 72 | 89 | 94.7 | 0 | 29
NCC(NC(=O)c1cc(-c2cn[nH]c2)c(-c2ccnc3[nH]ccc23)s1)c1ccccc1.O=C(O)C(F)(F)F.O=C(O)C(F)(F)F (stereo not drawn) [GSK1325775] | 76 | 67 | 23 | 0 | 11 | 32 | 34 | 0 | 0 | 48 | 41 | 0 | 0 | 93.7 | 33 | 64 | 34 | 53 | 68 | 48
Cc1c2ccc(N(C)c3ccnc(Nc4cccc(S(N)(=O)=O)c4)n3)cc2nn1Cc1ccccc1.Cl.Cl [GW787226] | 0 | 0 | 9 | 66 | 76 | 0 | 9 | 0 | 3 | 0 | 0 | 2 | 0 | 3 | 0 | 3 | 0 | 39 | 10 | 0
COCCNC(=O)c1ccc(-c2cc(C(=O)NC3CC3)cc(F)c2C)cc1 [GW868318] | 3 | 16 | 16 | 3 | 15 | 33 | 6 | 12 | 11 | 24 | 0 | 21 | 11 | 25 | 0 | 0 | 19 | 28 | 27 | 26
N#Cc1ccc(-c2cc(-c3c[nH]nc3-c3ccccn3)ccn2)cc1 [GW693028] | 0 | 2 | 9 | 0 | 0 | 0 | 12 | 0 | 6 | 0 | 2 | 11 | 0 | 0 | 23 | 0 | 8 | 13 | 0 | 0
COc1ccc(Nc2nccc(N3CCC(NC(=O)Nc4cccc(C(C)=O)c4)C3)n2)cc1 (stereo not drawn) [GSK1379731] | 0 | 1 | 0 | 0 | 0 | 0 | 79 | 0 | 0 | 2 | 0 | 8 | 0 | 0 | 61 | 0 | 1 | 43 | 0 | 0
O=C(NCCNc1ccnc(Nc2ccc(F)cc2)n1)c1cc2ccccc2s1 [GSK1379874] | 5 | 0 | 1 | 0 | 8 | 0 | 0 | 0 | 0 | 0 | 0 | 0 | 0 | 0 | 38 | 0 | 8 | 5 | 0 | 0
Cc1cccc(-c2nc(Nc3ccc4ncsc4c3)c3ccccc3n2)n1 [GW867588] | 0 | 20 | 1 | 0 | 13 | 0 | 0 | 9 | 6 | 0 | 0 | 7 | 0 | 17 | 43 | 3 | 1 | 0 | 1 | 0
